Rows were chosen to be rich in hits. Some 8.7% of all compounds tested hit in one or more screens of this group.
VACV mCherry inh = vaccinia inhibition (mCherry reporter) | Vaccinia virus mCherry reporter infection, fluorescence | Potency, µM (top dose mostly 36.5 µM), usual class: inhibitors | 0.63% of 310,000 active | AID 720579; calls by dose curve; tested in A549 cells; further: nearly all actives have a fitted effect of over 35% in size
AMA1-RON2 inh = disrupts binding of P. falciparum AMA1 to RON2 | AlphaScreen AMA1-biotinylated RON2 peptide binding | 0.2% of 360,000 active | Potency, µM (highest dose often 58.2 µM), actives largely listed as inhibitors | AID 720542; further: nearly all actives have a fitted effect of over 45% in size
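AMA1 (3D7) with his tag at 25 nM final met compounds first, then biotinylated RON2 peptide at 25 nM; detection used donor plus acceptor beads, 10 µg/mL apiece, read by AlphaScreen after 30 min at room temperature.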
Pf growth 96h = P. falciparum growth inhibition at 96 hour, primary screen for plastid delayed-death inhibitors. AID 504834. P. falciparum luciferase reporter growth, 96 h. 6.9% of 320,000 active. Potency, µM (series often up to 28.7 µM), most hits filed as inhibitors
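Cell-based qHTS: luciferase-tagged P. falciparum in erythrocytes (2% hematocrit, 0.05% parasitemia final) incubated with compounds for 96 hours, 37 C, 5% CO2; luciferase detection reagent then added and luminescence measured.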
Pf growth 48h = inhibits P. falciparum growth in the first generation, 48 h | Potency, µM (doses to about 28.7 µM), hits mostly inhibitors | 5.9% of 310,000 active | AID 504832 | P. falciparum luciferase growth in erythrocytes, 48 h
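Here the parasites carry a stable luciferase gene and grow inside erythrocytes in Albumax-based RPMI medium with compound for one erythrocytic cycle. Activity is scored as loss of luminescent signal.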
VACV Venus inh = vaccinia inhibition (Venus reporter). 0.46% of 330,000 active. AID 720580. Vaccinia virus Venus reporter expression, fluorescence. Potency, µM (highest dose often 36.5 µM), usual class: inhibitors; calls by dose curve; tested in A549 cells; further: nearly all actives have a fitted effect of over 30% in size
A number is an active result; . = inactive; ? = inconclusive; / = no result given; [ ] = dose if it differs, or a comment. Unless noted, the call rests on the fitted dose curve; in most records, active means well fitted curve in the direction sought with a large enough effect; inconclusive means small, poorly fitted or top-dose-only effect, or another doubt; inactive means no such curve, though single readings can be large; an effect the other way counts as inactive or inconclusive.

SMILES	VACV mCherry inh	AMA1-RON2 inh	Pf growth 96h	Pf growth 48h	VACV Venus inh
CCC(C)(C)NC(=O)C(c1ccc(OC)cc1)N(CCOC)C(=O)CCC(=O)Nc1nccs1 (centres undefined)	.	.	?	.	.
Cc1ccc(N2CC(NC(=O)c3ccco3)CC2=O)cc1C (centres undefined)	.[7.34 µM]	/	/	/	.[7.34 µM]
O=C1C2C(c3ccccc3)CC=CC2[C@H](c2ccc3ccccc3c2)N1Cc1ccccc1 (some centres undefined)	.	.	?	?	?
CCOc1ccccc1N1CCN(C(=O)c2ccc(S(=O)(=O)Nc3ccccc3)cc2)CC1	/	.	9.28µM	?	/
COc1ccc(CNc2oc(-c3ccc(COc4ccc(Cl)cc4)o3)nc2C#N)cc1	.	/	/	/	.
CSc1ccc(CCNC(=O)Cn2c(C)c3cnn(-c4ccccc4)c(=O)c3c2C)cc1	.	/	/	/	.
CCN(CC)c1ccc(NC2=C(Cl)C(=O)c3ccccc3C2=O)cc1	?	6.3µM	2.9µM	.	?
CCn1cc(/C=C(\NC(=O)c2ccc(OC)cc2)C(=O)N2CCN(C)CC2)c2ccccc21	/	.	13.1µM	?	/
FC(F)(F)c1nc(-c2cccs2)ncc1-c1nnnn1-c1ccc(Cl)cc1	/	.	.	/	/
COc1ccc(CN2CCC3(CCC(CNC(=O)c4ccco4)O3)CC2)c(OC)c1C (centres undefined)	.	/	/	/	.
CC1CC(OC(=O)c2ccccc2)(c2ccccc2)C(C)CN1C (centres undefined)	.	.	?	6.6µM	.
C=CCn1c(SCC(=O)c2cc(C)n(CC3CCCO3)c2C)nnc1-c1ccccc1 (centres undefined)	/	.	9.28µM	?	/
CCCC(=O)C1=C(O)C(C(=O)OC)C(C)(C)CC1=Nc1ccc(N)cc1 (centres undefined)	/	.	?	?	/
COc1ccc(/C=C/C(=O)Nc2cccc(S(=O)(=O)NC3=NCCCCC3)c2)cc1	/	.	.	.	/
Cc1cccc(Oc2nc(-c3ccccn3)nc3ccccc23)c1	?	.	2.6µM	1.9µM	?
COc1ccccc1C1(CC(=O)Nc2nccs2)CCOC(C(C)C)C1 (centres undefined)	/	.	13µM	?	/
CCOC(=O)c1sc2cccc(F)c2c1S(=O)(=O)NCc1ccccc1Cl	.	/	/	/	.
CCc1ccccc1NC(=O)Cn1c(=O)n(-c2ccc(C)cc2)c(=O)c2cc(OC)c(OC)cc21	.	/	/	/	.
COc1ccc2c(c1OC)c(=O)n1c3ccc(OC(C)C(=O)NCCCN4CCOCC4)cc3c3ccnc2c31 (centres undefined)	.	.	4.15µM	3.7µM	.
CCC1CCCCN1C(=O)Cn1c(=O)cc(C(F)(F)F)c2c(C)nn(C)c21 (centres undefined)	.	/	/	/	.
O=C(CC(c1ccccc1)c1cc(Br)ccc1O)N1CCCCC1 (centres undefined)	/	.	?	13µM	/
CN(C)c1ccc(N=Nc2ccnc3ccccc23)cc1	.	/	/	/	.
NC[C@H]1O[C@@H](n2ccc(N)nc2=O)[C@H](O)[C@@H]1O	.	.	/	/	.
FC(F)(F)c1ccc(Oc2ccc3ccccc3c2Br)nc1	.	.	2.9µM	?	.
O=C(COc1ccccc1)N1CCN(c2nnc(-c3ccccc3)c3ccccc23)CC1	/	.	10µM	?	/
SMILES	VACV mCherry inh	AMA1-RON2 inh	Pf growth 96h	Pf growth 48h	VACV Venus inh
CC1=C(C(=O)OCc2ccccc2)C(c2ccc(C#N)cc2)NC(=O)N1CCCC(=O)O (centres undefined)	.	.	.	.	.
Cc1ccc(C2=NN(C(=O)CCl)C(c3cccs3)C2)o1 (centres undefined)	.	.	2.1µM	3.7µM	.
Cc1[nH]n(-c2ccccc2)c(=O)c1-c1cccc(Cl)c1	.	.	1.47µM	1.65µM	.
CC(C)Oc1ccc(C(=O)Nc2c(C(=O)Nc3cccc(F)c3)oc3ccccc23)cc1	.	/	/	/	.
CC1=CC(C)(C)N(S(=O)(=O)c2ccc(C)cc2)c2cc(C)ccc21	?	.	9.3µM	/	?
CN(C(=O)c1cc2c(s1)-c1ccccc1S(=O)(=O)C2)c1ccccc1	.	.	?	9.3µM	.
CCCCC(c1nnnn1CC1CCCO1)N1CCN(c2nc3ccccc3s2)CC1 (centres undefined)	.	?	.	13µM	.
CCCCNc1ncnc2c1cnn2-c1ccc(Cl)cc1	.	.	.	.	.
Oc1ccccc1CN1CCN(C(O)(c2ccccc2)c2ccccc2)CC1	/	.	5.2µM	5.9µM	/
COCCNC(=O)Cn1c(=O)c2cccn2c2ccc(F)cc21	.	/	/	/	.
CCOc1cc(CNc2ccc(N3CCCC3)cc2)cc(Cl)c1OC	.	20µM	5.2µM	2.9µM	.
Cc1cccc(S(=O)(=O)c2cn(Cc3ccccc3)c3cc(N4CCC(C)CC4)c(F)cc3c2=O)c1	.	/	/	/	.
CCS(=O)(=O)c1ccc2oc(SCC(=O)Nc3ccc(OC)cc3)nc2c1	/	.	.	.	/
CC(=C/c1ccccc1)/C=N/NC(=O)c1cccs1	.	.	.	.	.
COc1ccc(Oc2nc3c(c(=O)n(Cc4ccccc4Cl)c(=O)n3C)n2C)cc1	.	/	/	/	.
O=C(CN1C(=O)C2CCCCN2c2ccc(C(=O)N3CCCC3)cc21)NCc1ccccc1 (centres undefined)	.	/	/	/	.
CC(C)C(c1nnnn1C1CCCCC1)N1CCOCC1 (centres undefined)	/	.	.	.	/
CN(C)S(=O)(=O)c1ccc(N2CCCC2)c(C(=O)Nc2nc(-c3ccc(F)cc3)cs2)c1	.	.	?	9.28µM	.
CCOc1ccccc1NC(=O)COc1cccc2c(=O)n(CCOC)ccc12	?	/	/	/	.
O=C(c1cccc(S(=O)(=O)N2CCOCC2)c1)N1CCN(c2ncccn2)CC1	.	.	/	/	.
Cc1cc(C)cc(NC(=O)Nc2cccs2)c1	.	/	/	/	.
Cn1nccc1C(=O)NCC1CCC2(CCN(Cc3ccc(-c4ccc(Cl)cc4)o3)CC2)O1 (centres undefined)	.	/	/	/	.
Cc1c(C(=O)N2CCOCC2)c(S(=O)(=O)Nc2ccc(C(C)C)cc2)c(C)n1C	.	.	10µM	.	.
CCCOc1ccc(C(=O)Nc2ccc3oc(-c4ccc5ccccc5c4)nc3c2)cc1	.	/	/	/	.
c1ccc(Nc2c3c(nc4ncnn24)CCC3)cc1	/	.	11.7µM	.	/
SMILES	VACV mCherry inh	AMA1-RON2 inh	Pf growth 96h	Pf growth 48h	VACV Venus inh
O=C1Nc2cc(C(=O)NCCCN3CCCC3)ccc2S/C1=C\c1ccccc1	/	.	.	9.3µM	/
CSc1ncc(Cl)c(C(=O)Nc2ccccc2C)n1	.	.	?	/	.
CCOC(=O)C1CCCN(Cc2ccc(OCc3ccccc3)c(OC)c2)C1 (centres undefined)	/	.	13µM	.	/
COc1ccc(C(c2nnnn2Cc2ccccc2)N2CCN(c3ccccc3)CC2)cc1 (centres undefined)	/	.	13.1µM	?	?
CC(C)C(c1nnnn1C(C)(C)C)N1CCC(Cc2ccccc2)CC1 (centres undefined)	.	.	.	9.3µM	.
CS(=O)(=O)Nc1cccc(C2=NN(S(C)(=O)=O)C(c3ccc4c(c3)OCO4)C2)c1 (centres undefined)	.	.	2.33µM	.	.
O=C(Nc1ccccc1)N1CCN(C(=O)c2nsc3ccccc23)CC1	.	/	/	/	.
CCOc1ccc(C(NC(=O)c2ccco2)c2ccc(OC)c(OC)c2)cc1 (centres undefined)	.	.	/	.	.
CCOc1cc(CNC(=O)NC2COc3ccc(OC)cc3C2)cc(OCC)c1OCC (centres undefined)	.	/	/	/	.
CC(=O)NCCC(=O)N(Cc1ccccc1)c1nc2c(C)cccc2s1	.	.	?	7.4µM	.
COc1cccc(NC(=O)CSC2=C(C#N)C(c3ccco3)C3=C(CCCC3=O)N2)c1 (centres undefined)	?	.	.	.	?
Brc1ccc2nc(SCCOc3ccccc3)[nH]c2c1	.	/	/	/	.

From PubChem BioAssay
